Results filed as inconclusive are left out. Activity calls are given as the source filed them. Calls follow the shape of the dose curve; as a rule, active = well fitted inhibition curve with a large enough effect; inconclusive = small, poorly fitted or top-dose-only effect; inactive = flat fitted curve, though single readings scatter.
Tests used:
Test in all cases: qHTS profiling for inhibitors of Plasmodium falciparum proliferation (AID 504749); also: nearly all actives have a fitted effect of over 60% in size
Settings in all cases: P. falciparum in erythrocytes, SYBR Green DNA, 72 h; series mostly up to 28.7 µM
[1] = test system: CP256
Outline: (§1)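 Readout was DNA-dye fluorescence from lysed cultures, ex 485/em 535 nm. Parasitized red cells had grown 72 h with compound; data scaled between 0.29 uM artemisinin and DMSO wells and corrected using vehicle-only plates.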

[2] = test system: CP260
Outline: as §1

[3] = test system: CP265
Outline: as §1

[4] = test system: CP266
Outline: as §1

[5] = test system: CP268
Outline: as §1

[6] = test system: CP269
Outline: as §1

[7] = test system: CP286
Outline: as §1

[8] = test system: CP291
Outline: as §1

[9] = test system: CP297
Outline: as §1

[10] = test system: CP305
Outline: as §1

[11] = test system: CP315
Outline: as §1

[12] = test system: CP325
Outline: as §1

[13] = test system: CP329
Outline: as §1

[14] = test system: CP335
Outline: as §1

[15] = test system: DFO2036
Outline: as §1

[16] = test system: DIV14
Outline: as §1

[17] = test system: DIV17
Outline: as §1

[18] = test system: DIV30
Outline: as §1

[19] = test system: Dd2
Outline: as §1

[20] = test system: ECU
Outline: as §1

[21] = test system: FAB9
Outline: as §1

[22] = test system: GB4
Outline: as §1

[23] = test system: HB3
Outline: as §1

[24] = test system: ICS
Outline: as §1

[25] = test system: N140
Outline: as §1

[26] = test system: P93_24
Outline: as §1

[27] = test system: P94_40
Outline: as §1

[28] = test system: PAD
Outline: as §1

[29] = test system: PC15
Outline: as §1

[30] = test system: PC49
Outline: as §1

[31] = test system: SC27B
Outline: as §1

[32] = test system: TAB109
Outline: as §1

[33] = test system: TAB113
Outline: as §1

[34] = test system: TAB165
Outline: as §1

Measured: Potency
Potency is read from the fitted curve at half-maximal effect.

CO[C@H]1/C=C/O[C@@]2(C)Oc3c(C)c(O)c4c(O)c(c(/C=N\N5CCN(C6CCCC6)CC5)c(O)c4c3C2=O)NC(=O)/C(C)=C\C=C\[C@H](C)[C@H](O)[C@@H](C)[C@@H](O)[C@@H](C)[C@H](OC(C)=O)[C@@H]1C
active: [1] 2.82 µM | [2] 1 µM | [3] 1.26 µM | [4] 6.01 µM | [5] 3.79 µM | [6] 3.38 µM | [7] 2.24 µM | [8] 4.26 µM | [9] 1.69 µM | [10] 4.78 µM | [11] 4.78 µM | [12] 4.78 µM | [13] 4.78 µM | [14] 1.35 µM | [15] 1.41 µM | [16] 0.675 µM | [17] 0.601 µM | [18] 0.849 µM | [19] 0.447 µM | [20] 0.199 µM | [21] 10 µM | [22] 1.07 µM | [23] 0.794 µM | [24] 0.112 µM | [25] 0.141 µM | [26] 0.355 µM | [27] 0.224 µM | [28] 0.199 µM | [29] 0.794 µM | [30] 0.708 µM | [31] 0.251 µM | [32] 1.26 µM | [33] 0.282 µM | [34] 0.158 µM
